From PMC12529666, “Dysregulation of AGO2-miRNA dynamics underlies the AGO2-associated Lessel–Kreienkamp syndrome”
Numbering of substitutions follows the chain as printed.

B1: GTACCTCG (ssRNA)
RNA 1: GAGUUCUACAGUCCGACGAUCCCAACGUACCUCGCACCUGGAAUUCUCGGGUGCCAA
RNA 2: UGGAGUGUGACAAUGGUGUUUG
DNA 1: GATCGTCGGACTGTAGAACTC
DNA 2: TTGGCACCCGAGAATTCCA
modifications: constant regions annealed to DNA blockers; guide miR-122 5' phosphate
B2: ACACTTCG (ssRNA)
RNA 1: B1 RNA 1 with G27A, U28C, C31U
RNA 2: UGGAGUGUGACAAUGGUGUUUG
DNA 1: GATCGTCGGACTGTAGAACTC
DNA 2: TTGGCACCCGAGAATTCCA
modifications: constant regions annealed to DNA blockers; guide miR-122 5' phosphate
B3: ATATCCCG (ssRNA)
RNA 1: B1 RNA 1 with G27A, C30U, U32C
RNA 2: UGGAGUGUGACAAUGGUGUUUG
DNA 1: GATCGTCGGACTGTAGAACTC
DNA 2: TTGGCACCCGAGAATTCCA
modifications: constant regions annealed to DNA blockers; guide miR-122 5' phosphate
B4: ATGTTCTA (ssRNA)
RNA 1: B1 RNA 1 with G27A, A29G, C30U, C31U, U32C, C33U, G34A
RNA 2: UGGAGUGUGACAAUGGUGUUUG
DNA 1: GATCGTCGGACTGTAGAACTC
DNA 2: TTGGCACCCGAGAATTCCA
modifications: constant regions annealed to DNA blockers; guide miR-122 5' phosphate
B5: GCGTCTTG (ssRNA)
RNA 1: B1 RNA 1 with U28C, A29G, C30U, C33U
RNA 2: UGGAGUGUGACAAUGGUGUUUG
DNA 1: GATCGTCGGACTGTAGAACTC
DNA 2: TTGGCACCCGAGAATTCCA
modifications: constant regions annealed to DNA blockers; guide miR-122 5' phosphate
B6: ACGCTTTA (ssRNA)
RNA 1: B1 RNA 1 with G27A, U28C, A29G, C31U, C33U, G34A
RNA 2: UGGAGUGUGACAAUGGUGUUUG
DNA 1: GATCGTCGGACTGTAGAACTC
DNA 2: TTGGCACCCGAGAATTCCA
modifications: constant regions annealed to DNA blockers; guide miR-122 5' phosphate
B7: GTGCCCTG (ssRNA)
RNA 1: B1 RNA 1 with A29G, U32C, C33U
RNA 2: UGGAGUGUGACAAUGGUGUUUG
DNA 1: GATCGTCGGACTGTAGAACTC
DNA 2: TTGGCACCCGAGAATTCCA
modifications: constant regions annealed to DNA blockers; guide miR-122 5' phosphate
B8: ACACCTCG (ssRNA)
RNA 1: B1 RNA 1 with G27A, U28C
RNA 2: UGGAGUGUGACAAUGGUGUUUG
DNA 1: GATCGTCGGACTGTAGAACTC
DNA 2: TTGGCACCCGAGAATTCCA
modifications: constant regions annealed to DNA blockers; guide miR-122 5' phosphate
B9: GCACTTCG (ssRNA)
RNA 1: B1 RNA 1 with U28C, C31U
RNA 2: UGGAGUGUGACAAUGGUGUUUG
DNA 1: GATCGTCGGACTGTAGAACTC
DNA 2: TTGGCACCCGAGAATTCCA
modifications: constant regions annealed to DNA blockers; guide miR-122 5' phosphate
B10: GCGCTTCG (ssRNA)
RNA 1: B1 RNA 1 with U28C, A29G, C31U
RNA 2: UGGAGUGUGACAAUGGUGUUUG
DNA 1: GATCGTCGGACTGTAGAACTC
DNA 2: TTGGCACCCGAGAATTCCA
modifications: constant regions annealed to DNA blockers; guide miR-122 5' phosphate
B11: GCATTCCG (ssRNA)
RNA 1: B1 RNA 1 with U28C, C30U, C31U, U32C
RNA 2: UGGAGUGUGACAAUGGUGUUUG
DNA 1: GATCGTCGGACTGTAGAACTC
DNA 2: TTGGCACCCGAGAATTCCA
modifications: constant regions annealed to DNA blockers; guide miR-122 5' phosphate

Biological target: AGO2 L192P (Homo sapiens, UniProt Q9UKV8 1-859, L192P;S387D;S824A;S828D;S831D;S834A)
Sequence (Q9UKV8 whole entry L192P/S387D/S824A/S828D/S831D/S834A): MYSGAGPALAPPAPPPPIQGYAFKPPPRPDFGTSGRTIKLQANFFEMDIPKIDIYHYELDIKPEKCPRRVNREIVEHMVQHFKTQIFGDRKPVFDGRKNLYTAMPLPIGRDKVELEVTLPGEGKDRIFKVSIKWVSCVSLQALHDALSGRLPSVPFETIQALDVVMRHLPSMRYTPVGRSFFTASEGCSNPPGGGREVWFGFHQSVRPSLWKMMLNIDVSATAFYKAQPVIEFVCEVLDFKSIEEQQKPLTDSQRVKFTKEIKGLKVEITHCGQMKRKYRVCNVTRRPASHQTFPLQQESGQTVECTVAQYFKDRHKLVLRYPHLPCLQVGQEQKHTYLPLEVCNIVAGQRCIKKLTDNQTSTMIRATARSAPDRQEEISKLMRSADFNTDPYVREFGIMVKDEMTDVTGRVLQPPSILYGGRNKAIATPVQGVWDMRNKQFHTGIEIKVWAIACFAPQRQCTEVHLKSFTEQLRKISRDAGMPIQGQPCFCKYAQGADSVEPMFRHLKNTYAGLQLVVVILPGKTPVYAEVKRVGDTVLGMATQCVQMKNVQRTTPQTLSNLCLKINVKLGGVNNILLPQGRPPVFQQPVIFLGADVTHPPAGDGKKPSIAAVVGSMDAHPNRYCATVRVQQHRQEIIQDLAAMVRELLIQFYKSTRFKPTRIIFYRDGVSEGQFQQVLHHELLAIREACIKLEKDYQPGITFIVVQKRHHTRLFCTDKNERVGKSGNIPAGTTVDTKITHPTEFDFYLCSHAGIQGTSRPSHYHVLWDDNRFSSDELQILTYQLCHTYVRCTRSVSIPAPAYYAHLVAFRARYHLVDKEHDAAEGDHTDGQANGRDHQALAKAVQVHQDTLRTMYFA
Experiment: RNA Bind-n-Seq (nitrocellulose filter binding and sequencing); miR-122 guide loaded in AGO2; 60 min incubation; 30 mM Tris pH 8.0, 100 mM potassium acetate, 2 mM magnesium acetate, 0.5 mM TCEP, 0.005% NP-40, 0.01 mg/ml yeast tRNA; 3 nM AGO2-miR-122, 100 nM RNA library; 60; high values mean tight binding
Conditions: protein: recombinant; tags: His6 (N-terminal, pFastBac HTA)
Procedure, shortened: (§1)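 His-tagged AGO2 was expressed in Sf9 insect cells by baculovirus, loaded with a synthetic guide RNA, and purified by Ni-NTA and a biotinylated capture oligo. Bound RNA was extracted, reverse-transcribed, barcode-amplified and Illumina-sequenced. Fold enrichment is each sequence's read fraction divided by its input-library read fraction.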

| Binder | binding signal |
| --- | --- |
| B1 | 0.347 fold enrichment over input |
| B2 | 0.433 fold enrichment over input |
| B3 | 0.335 fold enrichment over input |
| B4 | 0.469 fold enrichment over input |
| B5 | 0.395 fold enrichment over input |
| B6 | 0.468 fold enrichment over input |
| B7 | 0.425 fold enrichment over input |
| B8 | 0.412 fold enrichment over input |
| B9 | 0.348 fold enrichment over input |
| B10 | 0.354 fold enrichment over input |
| B11 | 0.436 fold enrichment over input |

Biological target: AGO2 A367P (Homo sapiens, UniProt Q9UKV8 1-859, A367P;S387D;S824A;S828D;S831D;S834A)
Sequence (Q9UKV8 whole entry A367P/S387D/S824A/S828D/S831D/S834A): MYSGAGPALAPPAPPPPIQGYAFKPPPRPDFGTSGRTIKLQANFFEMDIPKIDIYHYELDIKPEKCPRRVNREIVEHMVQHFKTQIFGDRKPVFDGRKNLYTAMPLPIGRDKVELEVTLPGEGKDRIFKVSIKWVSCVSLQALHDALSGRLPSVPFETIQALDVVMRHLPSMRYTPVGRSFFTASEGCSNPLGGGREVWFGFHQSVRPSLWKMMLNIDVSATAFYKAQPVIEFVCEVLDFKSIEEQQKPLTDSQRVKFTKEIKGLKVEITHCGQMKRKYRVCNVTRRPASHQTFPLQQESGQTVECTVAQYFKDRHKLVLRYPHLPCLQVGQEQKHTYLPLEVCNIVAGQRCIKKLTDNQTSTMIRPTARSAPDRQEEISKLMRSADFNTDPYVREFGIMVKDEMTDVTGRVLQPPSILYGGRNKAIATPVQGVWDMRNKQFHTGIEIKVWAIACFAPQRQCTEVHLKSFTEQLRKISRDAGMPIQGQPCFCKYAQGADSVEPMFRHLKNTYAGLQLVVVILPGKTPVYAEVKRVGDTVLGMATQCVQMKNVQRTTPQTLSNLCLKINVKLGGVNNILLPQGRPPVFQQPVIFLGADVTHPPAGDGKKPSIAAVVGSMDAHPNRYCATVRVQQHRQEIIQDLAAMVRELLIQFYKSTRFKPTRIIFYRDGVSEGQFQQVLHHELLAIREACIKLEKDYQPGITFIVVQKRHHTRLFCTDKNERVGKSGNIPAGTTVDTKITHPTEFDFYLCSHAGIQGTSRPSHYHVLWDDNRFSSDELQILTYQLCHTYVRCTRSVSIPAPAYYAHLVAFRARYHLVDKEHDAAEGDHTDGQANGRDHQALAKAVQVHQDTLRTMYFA
Experiment: as above
Conditions: protein: recombinant; tags: His6 (N-terminal, pFastBac HTA)
Procedure, shortened: as §1

| Binder | binding signal |
| --- | --- |
| B1 | 0.125 fold enrichment over input |
| B2 | 0.201 fold enrichment over input |
| B4 | 0.206 fold enrichment over input |
| B5 | 0.141 fold enrichment over input |
| B6 | 0.195 fold enrichment over input |
| B7 | 0.161 fold enrichment over input |
| B8 | 0.179 fold enrichment over input |
| B9 | 0.147 fold enrichment over input |
| B10 | 0.148 fold enrichment over input |
| B11 | 0.171 fold enrichment over input |

Biological target: AGO2 T357M (Homo sapiens, UniProt Q9UKV8 1-859, T357M;S387D;S824A;S828D;S831D;S834A)
Sequence (Q9UKV8 whole entry T357M/S387D/S824A/S828D/S831D/S834A): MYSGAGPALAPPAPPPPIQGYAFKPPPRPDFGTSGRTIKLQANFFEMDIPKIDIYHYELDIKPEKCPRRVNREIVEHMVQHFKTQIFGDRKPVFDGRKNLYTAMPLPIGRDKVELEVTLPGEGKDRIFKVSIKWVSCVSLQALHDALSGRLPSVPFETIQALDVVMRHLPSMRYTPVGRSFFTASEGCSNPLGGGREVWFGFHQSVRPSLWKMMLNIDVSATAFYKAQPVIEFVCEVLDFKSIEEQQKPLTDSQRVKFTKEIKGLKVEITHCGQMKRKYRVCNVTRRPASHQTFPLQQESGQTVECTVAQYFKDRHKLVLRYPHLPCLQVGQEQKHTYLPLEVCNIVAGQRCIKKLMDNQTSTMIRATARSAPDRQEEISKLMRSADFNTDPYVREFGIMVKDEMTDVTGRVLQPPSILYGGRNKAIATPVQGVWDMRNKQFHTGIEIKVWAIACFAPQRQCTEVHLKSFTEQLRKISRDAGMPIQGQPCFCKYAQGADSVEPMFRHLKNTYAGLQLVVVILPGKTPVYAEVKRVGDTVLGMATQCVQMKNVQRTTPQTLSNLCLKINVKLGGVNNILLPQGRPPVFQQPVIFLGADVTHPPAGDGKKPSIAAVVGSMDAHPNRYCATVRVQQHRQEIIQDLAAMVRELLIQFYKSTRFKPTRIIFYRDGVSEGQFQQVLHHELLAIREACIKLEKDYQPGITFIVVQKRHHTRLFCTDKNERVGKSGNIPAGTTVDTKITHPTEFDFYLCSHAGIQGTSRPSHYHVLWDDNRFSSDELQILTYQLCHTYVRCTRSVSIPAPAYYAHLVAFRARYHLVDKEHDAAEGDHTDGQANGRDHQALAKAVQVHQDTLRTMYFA
Experiment: as above
Conditions: protein: recombinant; tags: His6 (N-terminal, pFastBac HTA)
Procedure, shortened: as §1

| Binder | binding signal |
| --- | --- |
| B1 | 0.419 fold enrichment over input |
| B2 | 0.541 fold enrichment over input |
| B3 | 0.422 fold enrichment over input |
| B4 | 0.606 fold enrichment over input |
| B5 | 0.547 fold enrichment over input |
| B6 | 0.588 fold enrichment over input |
| B7 | 0.581 fold enrichment over input |
| B8 | 0.471 fold enrichment over input |
| B9 | 0.471 fold enrichment over input |
| B10 | 0.531 fold enrichment over input |
| B11 | 0.548 fold enrichment over input |

Biological target: AGO2 F182del (Homo sapiens, UniProt Q9UKV8 1-859, S387D;S824A;S828D;S831D;S834A;del182-182)
Sequence (Q9UKV8 other isoform, or with tags, fused parts or gaps S387D;S824A;S828D;S831D;S834A;del182-182): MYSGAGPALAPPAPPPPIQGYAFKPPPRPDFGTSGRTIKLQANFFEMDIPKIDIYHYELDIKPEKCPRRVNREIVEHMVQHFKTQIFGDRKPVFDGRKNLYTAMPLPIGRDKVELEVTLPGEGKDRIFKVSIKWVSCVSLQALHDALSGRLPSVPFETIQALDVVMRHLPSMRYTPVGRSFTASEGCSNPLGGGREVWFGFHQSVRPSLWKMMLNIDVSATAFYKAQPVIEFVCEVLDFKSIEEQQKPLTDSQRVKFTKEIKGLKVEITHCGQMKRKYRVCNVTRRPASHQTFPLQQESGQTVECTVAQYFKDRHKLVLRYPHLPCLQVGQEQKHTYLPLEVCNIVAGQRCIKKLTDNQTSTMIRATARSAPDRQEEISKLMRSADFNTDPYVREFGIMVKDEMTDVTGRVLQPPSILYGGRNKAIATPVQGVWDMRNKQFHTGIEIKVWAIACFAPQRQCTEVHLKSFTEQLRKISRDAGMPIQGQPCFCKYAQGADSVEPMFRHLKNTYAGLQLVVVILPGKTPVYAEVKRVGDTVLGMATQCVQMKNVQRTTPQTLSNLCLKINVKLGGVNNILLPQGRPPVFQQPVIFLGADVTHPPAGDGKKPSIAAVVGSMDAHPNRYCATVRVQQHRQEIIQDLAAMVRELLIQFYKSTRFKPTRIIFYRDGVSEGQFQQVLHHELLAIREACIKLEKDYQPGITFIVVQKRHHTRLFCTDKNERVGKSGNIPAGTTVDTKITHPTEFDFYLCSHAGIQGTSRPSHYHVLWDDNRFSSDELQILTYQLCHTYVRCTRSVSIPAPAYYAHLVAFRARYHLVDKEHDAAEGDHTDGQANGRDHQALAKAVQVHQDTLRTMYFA
Experiment: as above
Conditions: protein: recombinant; tags: His6 (N-terminal, pFastBac HTA)
Procedure, shortened: as §1

| Binder | binding signal |
| --- | --- |
| B2 | 0.152 fold enrichment over input |
| B4 | 0.182 fold enrichment over input |
| B6 | 0.135 fold enrichment over input |
| B8 | 0.256 fold enrichment over input |
